Measurements taken from the supplement of paper PMC8975748.
Counter-ions that a name gives are not always drawn. ± gives the standard deviation of the averaged measurements.

What was measured:
[1] = tested on: Saccharomyces cerevisiae BY4741 SeMeCo community; test: mean cell size (pixel area) (pixels); higher = larger cells; conditions: 10 µM; 24 h; SM minimal medium
In short: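 Harmony analysis of automated confocal images of paraformaldehyde-fixed yeast gave the mean cell pixel area per well. The yeast was a Saccharomyces cerevisiae BY4741 community carrying four plasmids, each with a fluorescent marker and each complementing one auxotrophy, incubated for 24 h in SM medium containing drug at a final 10 µM in 384-well plates. Results are averaged over 3 replicates. Same SeMeCo high-content imaging drug screen: Selleck FDA-approved drugs at 10 µM, 24 h in SM medium, 384-well plates, 3 replicates.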

[2] = tested on: Saccharomyces cerevisiae BY4741 SeMeCo community; test: z-score of subpopulation abundance vs DMSO median, subpopulation auxotrophic for M; higher = larger share of this subpopulation than in DMSO controls; conditions: 10 µM; 24 h; SM minimal medium; subpopulation (auxotrophy): M
In short: (§1)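 A Saccharomyces cerevisiae BY4741 community carried four plasmids, each restoring one auxotrophy and encoding a distinct fluorescent protein. It was pre-grown overnight to OD600 1.0, diluted to 0.3, and 70 µl was added to 384-well plates acoustically predosed with library drugs (10 µM final), then grown 24 h in minimal SM medium. Cells were paraformaldehyde-fixed and imaged by automated confocal microscopy, with single-auxotroph fluorescent strains setting thresholds and autofluorescence correction. Each subpopulation's abundance was scored as a z-score against the vehicle-well median.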

[3] = tested on: Saccharomyces cerevisiae BY4741 SeMeCo community; test: z-score of subpopulation abundance vs DMSO median, subpopulation auxotrophic for L; higher = larger share of this subpopulation than in DMSO controls; conditions: 10 µM; 24 h; SM minimal medium; subpopulation (auxotrophy): L
In short: as §1

[4] = tested on: Saccharomyces cerevisiae BY4741 SeMeCo community; test: z-score of subpopulation abundance vs DMSO median, subpopulation auxotrophic for U; higher = larger share of this subpopulation than in DMSO controls; conditions: 10 µM; 24 h; SM minimal medium; subpopulation (auxotrophy): U
In short: as §1

[5] = tested on: Saccharomyces cerevisiae BY4741 SeMeCo community; test: z-score of subpopulation abundance vs DMSO median, subpopulation auxotrophic for H; higher = larger share of this subpopulation than in DMSO controls; conditions: 10 µM; 24 h; SM minimal medium; subpopulation (auxotrophy): H
In short: as §1

[6] = tested on: Saccharomyces cerevisiae BY4741 SeMeCo community; test: z-score of subpopulation abundance vs DMSO median, subpopulation auxotrophic for LU; higher = larger share of this subpopulation than in DMSO controls; conditions: 10 µM; 24 h; SM minimal medium; subpopulation (auxotrophy): LU
In short: as §1

[7] = tested on: Saccharomyces cerevisiae BY4741 SeMeCo community; test: z-score of subpopulation abundance vs DMSO median, subpopulation auxotrophic for HM; higher = larger share of this subpopulation than in DMSO controls; conditions: 10 µM; 24 h; SM minimal medium; subpopulation (auxotrophy): HM
In short: as §1

[8] = tested on: Saccharomyces cerevisiae BY4741 SeMeCo community; test: z-score of subpopulation abundance vs DMSO median, subpopulation auxotrophic for HU; higher = larger share of this subpopulation than in DMSO controls; conditions: 10 µM; 24 h; SM minimal medium; subpopulation (auxotrophy): HU
In short: as §1

[9] = tested on: Saccharomyces cerevisiae BY4741 SeMeCo community; test: z-score of subpopulation abundance vs DMSO median, subpopulation auxotrophic for UM; higher = larger share of this subpopulation than in DMSO controls; conditions: 10 µM; 24 h; SM minimal medium; subpopulation (auxotrophy): UM
In short: as §1

[10] = tested on: Saccharomyces cerevisiae BY4741 SeMeCo community; test: z-score of subpopulation abundance vs DMSO median, subpopulation auxotrophic for HL; higher = larger share of this subpopulation than in DMSO controls; conditions: 10 µM; 24 h; SM minimal medium; subpopulation (auxotrophy): HL
In short: as §1

[11] = tested on: Saccharomyces cerevisiae BY4741 SeMeCo community; test: z-score of subpopulation abundance vs DMSO median, subpopulation auxotrophic for HLU; higher = larger share of this subpopulation than in DMSO controls; conditions: 10 µM; 24 h; SM minimal medium; subpopulation (auxotrophy): HLU
In short: as §1

[12] = tested on: Saccharomyces cerevisiae BY4741 SeMeCo community; test: z-score of subpopulation abundance vs DMSO median, subpopulation auxotrophic for HLM; higher = larger share of this subpopulation than in DMSO controls; conditions: 10 µM; 24 h; SM minimal medium; subpopulation (auxotrophy): HLM
In short: as §1

[13] = tested on: Saccharomyces cerevisiae BY4741 SeMeCo community; test: z-score of subpopulation abundance vs DMSO median, subpopulation auxotrophic for HUM; higher = larger share of this subpopulation than in DMSO controls; conditions: 10 µM; 24 h; SM minimal medium; subpopulation (auxotrophy): HUM
In short: as §1

[14] = tested on: Saccharomyces cerevisiae BY4741 SeMeCo community; test: z-score of subpopulation abundance vs DMSO median, subpopulation auxotrophic for LUM; higher = larger share of this subpopulation than in DMSO controls; conditions: 10 µM; 24 h; SM minimal medium; subpopulation (auxotrophy): LUM
In short: as §1

[15] = tested on: Saccharomyces cerevisiae BY4741 SeMeCo community; test: z-score of prototroph abundance vs DMSO median; higher = larger share of this subpopulation than in DMSO controls; conditions: 10 µM; 24 h; SM minimal medium; subpopulation (auxotrophy): Prototroph
In short: as §1

[16] = tested on: Saccharomyces cerevisiae BY4741 SeMeCo community; test: z-score of subpopulation abundance vs DMSO median, subpopulation auxotrophic for LM; higher = larger share of this subpopulation than in DMSO controls; conditions: 10 µM; 24 h; SM minimal medium; subpopulation (auxotrophy): LM
In short: as §1

[17] = tested on: Saccharomyces cerevisiae BY4741 SeMeCo community; test: z-score of subpopulation abundance vs DMSO median, subpopulation auxotrophic for HLUM; higher = larger share of this subpopulation than in DMSO controls; conditions: 10 µM; 24 h; SM minimal medium; subpopulation (auxotrophy): HLUM
In short: as §1

CC1=C(C(=O)O)N2C(=O)[C@@H](NC(=O)[C@H](N)c3ccc(O)cc3)[C@H]2SC1 [Cefadroxil hydrate]
mean cell size [1]: 12.1 ± 0.2
z-score of subpopulation abundance [2]: -0.99
z-score of subpopulation abundance [3]: -0.28
z-score of subpopulation abundance [4]: -0.62
z-score of subpopulation abundance [5]: 0.01
z-score of subpopulation abundance [6]: -0.23
z-score of subpopulation abundance [7]: -0.79
z-score of subpopulation abundance [8]: -0.04
z-score of subpopulation abundance [9]: -0.45
z-score of subpopulation abundance [10]: -0.19
z-score of subpopulation abundance [11]: -0.42
z-score of subpopulation abundance [12]: -0.45
z-score of subpopulation abundance [13]: -0.39
z-score of subpopulation abundance [14]: -0.5

OB1OCc2cc(F)ccc21 [Tavaborole (AN-2690)]
mean cell size [1]: 14 ± 0.24
z-score of prototroph abundance [15]: -16.4
z-score of subpopulation abundance [2]: 1
z-score of subpopulation abundance [3]: 0.22
z-score of subpopulation abundance [4]: -3.62
z-score of subpopulation abundance [5]: 14.2
z-score of subpopulation abundance [6]: 4.22
z-score of subpopulation abundance [16]: 6.17
z-score of subpopulation abundance [8]: 5.21
z-score of subpopulation abundance [11]: 23.2
z-score of subpopulation abundance [12]: 98
z-score of subpopulation abundance [13]: 16.9
z-score of subpopulation abundance [17]: 47.7

CO/N=C(\C(=O)N[C@@H]1C(=O)N2C(C(=O)O)=C(Cn3ccc(=N)n3CCO)CS[C@H]12)c1csc(N)n1 [Cefoselis Sulfate]
z-score of prototroph abundance [15]: 0.34
z-score of subpopulation abundance [2]: 1.45
z-score of subpopulation abundance [3]: -1.67
z-score of subpopulation abundance [4]: 0.03
z-score of subpopulation abundance [5]: -1.31
z-score of subpopulation abundance [6]: -0.98
z-score of subpopulation abundance [16]: -0.08
z-score of subpopulation abundance [7]: -0.32
z-score of subpopulation abundance [8]: -0.72
z-score of subpopulation abundance [10]: -1.68
z-score of subpopulation abundance [11]: -0.33
z-score of subpopulation abundance [12]: -1.24
z-score of subpopulation abundance [13]: 0.02
z-score of subpopulation abundance [14]: -0.44
z-score of subpopulation abundance [17]: -0.64

CN[C@@H]1[C@@H](O[C@H]2O[C@H](CO)[C@@H](N)[C@H](O)[C@H]2O)OC2C[C@@H](N)[C@@H](O[C@H]3[C@H](O)[C@@H](O)[C@H](N)C[C@@H]3N)OC2[C@@H]1O (stereo partly specified) [Apramycin Sulfate]
mean cell size [1]: 12 ± 0.25
z-score of prototroph abundance [15]: -0.43
z-score of subpopulation abundance [2]: -0.24
z-score of subpopulation abundance [3]: -0.01
z-score of subpopulation abundance [4]: 0.87
z-score of subpopulation abundance [6]: 0.41
z-score of subpopulation abundance [8]: -0.09
z-score of subpopulation abundance [9]: 0.56
z-score of subpopulation abundance [10]: 0.24
z-score of subpopulation abundance [11]: 0.36
z-score of subpopulation abundance [12]: 0.1
z-score of subpopulation abundance [13]: 0.37
z-score of subpopulation abundance [14]: 0.97
z-score of subpopulation abundance [17]: 1.47
